These results are taken from PubChem BioAssay (NCI).

What all share (test): NCI-60 one-dose screen, 48 h (100 = growth as untreated, 0 = no growth, -100 = all killed)
What all share (conditions): 10 µM unless noted

The test system of assay [1] is NCI-H23 lung.
Assay [2] relates to NCI-H226 lung.
Assay [3] relates to NCI-H322M lung.
Assay [4] deals with HOP-62 NSCLC.
Assay [5] has as its system NCI-H460 lung.
In assay [6] the test system is 786-0 renal.
Assay [7] concerns DU-145 prostate.
In assay [8] the test system is MDA-MB-231 breast.
Assay [9] has as its system SF-268 CNS.
Assay [10] concerns SNB-19 CNS.
Assay [11] has as its system UACC-62 melanoma.
Assay [12] concerns SK-MEL-28 melanoma.
Assay [13] concerns SN12C renal.
Assay [14] deals with UO-31 renal.
The test system of assay [15] is OVCAR-5 ovarian.
Assay [16] concerns OVCAR-3 ovarian.
Assay [17] has as its system NCI/ADR-RES ovarian.
Assay [18] concerns MDA-MB-435 melanoma.
Assay [19] has as its system MCF7 breast.
The test system of assay [20] is KM12 colon.

This is part of a sample that, as a whole, favours compounds with a hit. Of some 83,000 tested, about 20% had one in any assay.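 Compound tested at a single concentration for 48 hours in 96-well plates; a percent growth value below 10 was scored as active.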 Unmarked numbers belong to inactive results. Activity calls are given as the source filed them.

Regarding `O=[N+]([O-])c1cccc([As]=[As]c2cccc([N+](=O)[O-])c2)c1` (stereo not given), the growth in assay [1] is -36.4% (active); in [2], -60.7% (active); in assay [3], -97.4% (active); in assay [4], -95.1% (active); in assay [5], -65.7% (active); in assay [6] it was -93% (active). Moreover, the growth was -100% (active) in [7]; -91.8% (active) in assay [8]; -92.1% (active) in assay [9]; -98.6% (active) in assay [10]; -97.6% (active) in assay [11]; -98.4% (active) in assay [12]. The growth was -96% (active) in assay [13]; -98.7% (active) in [14]; -85.2% (active) in [15]; -96.1% (active) in [16]; -1.16% (active) in assay [17]; -91.5% (active) in assay [18]. Besides, the growth in assay [19] was -53.6% (active); in [20] it was -92.7% (active).
With `Cc1cc(C)nc(C)c1.[Cl][Hg][Cl]`, the growth was 98.9% in assay [1]; 120% in [2]; 91.5% in assay [3]; 102% in [4]; 101% in assay [5]; 104% in [6]. Besides, the growth in assay [7] was 102%; in assay [8] it was 118%; in [9], 102%; in assay [10], 104%; in assay [11] it was 95%; in assay [12] it was 94%. Further, the growth in assay [13] is 104%; in assay [14], 95.5%; in assay [15], 114%; in [16], 108%; in assay [17], 102%; in assay [18], 83.9%. Moreover, the growth in [19] was 82.7%; in assay [20], 96.2%.
`O=C(/C=C/c1ccccc1)N[C@@H](CO)Cc1cnc[nH]1`: the growth in assay [1] is 113%; in [2], 94%; in [3] it was 101%; in [4], 101%; in assay [5] it was 105%; in [6], 103%. Also, the growth in assay [7] is 114%; in [8], 98.9%; in [9] it was 101%; in [10], 103%; in assay [11], 110%; in assay [12], 99.4%. Moreover, the growth was 105% in assay [13]; 98.2% in assay [14]; 98.3% in assay [15]; 112% in assay [16]; 98% in [17]; 113% in [18]. The growth in [19] was 98.7%; in [20] it was 105%.
For the molecule `Cc1cc([N+](=O)[O-])c(Cl)cc1NS(=O)(=O)c1ccccc1`, the growth was 76.5% in [1]; 64.7% in [2]; 85.4% in assay [3]; 90% in [4]; 73.2% in assay [5]; 60.1% in [6]. Moreover, the growth in assay [7] is 104%; in [8], 108%; in assay [9] it was 90.3%; in assay [10], 79.1%; in [11] it was 37.1%; in [12], 76%. For the same molecule, the growth in assay [13] was 78.1%; in [14] it was 63.8%; in assay [15] it was 83.5%; in assay [16], 71.7%; in [17] it was 78.7%; in assay [18], 58.4%. In addition, the growth in assay [19] is 73.9%; in [20], 80.8%.
On to `O=C(NCCNC(=O)c1ccc([As](O)O)cc1)c1ccc([As](O)O)cc1`, for which the growth in assay [1] is 93%; in [2], 109%; in assay [3], 102%; in assay [4], 105%; in assay [5], 99.7%; in assay [6] it was 114%. The growth was 103% in assay [7]; 106% in assay [8]; 103% in assay [9]; 106% in assay [10]; 99.7% in [11]; 111% in assay [12]. Moreover, the growth in [13] was 113%; in [14] it was 96.8%; in [15], 114%; in [16], 104%; in assay [17], 101%; in [18], 104%. Moreover, the growth was 99.7% in assay [19] and 99.8% in assay [20].
As for `CC(C)(C)N(Cc1ccccc1)N=O`, the growth in assay [1] was 102%; in [2], 91.7%; in [3], 101%; in [4], 99.4%; in [5], 107%; in [6] it was 99%. Further, the growth in [7] is 107%; in assay [8] it was 91.9%; in assay [9], 108%; in assay [10] it was 97%; in assay [11], 103%; in assay [12], 106%. For the same molecule, the growth is 91.9% in assay [13]; 96.7% in assay [14]; 98.4% in assay [15]; 118% in assay [16]; 113% in assay [17]; 102% in assay [18]. In addition, the growth in assay [19] is 97.7%; in assay [20], 104%.
In the case of `CC(C)Nc1ccc(Nc2ccccc2)cc1`, the growth is 31.3% in assay [1]; 51.1% in assay [2]; 73.4% in assay [3]; 35.3% in [4]; 11% in assay [5]; 51.8% in [6]. Moreover, the growth is 38.7% in assay [7]; 25.5% in assay [8]; 32.8% in assay [9]; 33.7% in assay [10]; 65% in assay [11]; 85.1% in assay [12]. Moreover, the growth in assay [13] was 19.8%; in assay [14] it was 83.1%; in [15] it was 65.1%; in assay [16] it was 7.43% (active); in [17], 74.8%; in assay [18], 23%. The figures for the growth in [19] and in [20] were 32% and 27.6%, respectively.
Consider `CCC(/C=C(C)/C=C/C(=O)c1c(O)c(-c2ccc(O)cc2)c[nH]c1=O)CO` (stereo not given), for which the growth is 98.4% in [1]; 106% in [2]; 96% in assay [3]; 98% in assay [4]; 93.4% in assay [5]; 87.6% in [6]. For the same molecule, the growth in assay [7] was 9.29% (active); in [8], 111%; in assay [9], 45.1%; in [10], 90.6%; in assay [11], 99.8%; in assay [12], 105%. For the same molecule, the growth is 91.7% in [13]; 67.9% in assay [14]; 134% in assay [15]; 41.8% in [16]; 96.2% in assay [17]; 80.9% in [18]. Further, the growth in assay [19] is 88.7%; in [20] it was 47%.
